Assay results reported in PubChem BioAssay (NCATS).
Results filed as inconclusive are left out. Unmarked numbers belong to inactive results. Active and inactive are the calls of the source. Calls come from the whole dose curve; as a rule, active = well fitted cell-killing curve with a large enough effect; inconclusive = small, poorly fitted or top-dose-only effect, or effect the other way; inactive = flat fitted curve, though single readings scatter. Where a SMILES comes first, the peptide text is derived from it. [ ]: non-standard residue; d: D form. Ala(indol-2-yl) = N[C@@H](Cc1cc2ccccc2[nH]1)C(=O)O; Aib = CC(C)(N)C(=O)O

Each compound was assayed on SKOV3 (assay: Primary qHTS to identify gynecologic anti-cancer compounds using libraries of approved drugs and bioactive compounds (AID 1345084; note: nearly all actives have a fitted effect of over 55% in size)). Conditions: Gynecologic cancer cell panel viability, ATPlite luminescence, 48 h; series mostly up to 57.5 µM.
Outline: (§1)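 Five-concentration response, 48 h; readout is ATP-driven luciferase luminescence.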
% is set by controls: 0 for no effect and ±100 for the full control effect; potency is the fitted concentration of half-maximal effect.

SMILES	Potency	activity change, negative = cytotoxicity
CCC(C)/C=C(C)/C=C/C1=CC2=C(Cl)C(=O)C(C)(OC(C)=O)C(=O)C2=CO1 (centres undefined)	inactive	
COC1CC(O[C@H]2CC[C@]3(C)C4CC[C@]5(C)[C@@H](C6=CC(=O)OC6)[C@@H](OC(C)=O)C[C@]5(O)C4CC[C@@H]3C2)OC(C)C1O (some centres undefined)	794 nM (active)	
C[C@H]1O[C@@H](O[C@H]2CC[C@]3(C=O)C4CC[C@]5(C)[C@@H](C6=CC(=O)OC6)CC[C@]5(O)[C@@H]4CC[C@]3(O)C2)C[C@@H](O)[C@@H]1O (some centres undefined)	112 nM (active)	
C=C1[C@@H](C)[C@H]2[C@H](Cc3ccccc3)NC(=O)[C@]23OC(=O)/C=C/C(=O)CCC[C@@H](C)C/C=C/[C@H]3[C@@H]1O	25100 nM (active)	
COC1CC(O[C@H]2CC[C@@]3(C)C(CCC4C3CC[C@]3(C)[C@@H](C5=CC(=O)OC5)CC[C@]43O)C2)OC(C)C1O (some centres undefined)	126 nM (active)	
CC(C)(C)[C@]1(O)C[C@@H]2OC(=O)C[C@@]23C(=O)O[C@@H]2OC(=O)[C@@H](O)[C@]213	inactive	
C[C@H]1C/C=C/[C@H]2[C@@H]3O[C@]3(C)[C@@H](C)[C@H]3[C@H](Cc4ccccc4)NC(=O)[C@]32OC(=O)O/C=C/[C@@](C)(O)C1=O	2000 nM (active)	
CNC(=O)c1cc(C#N)cc(C)c1NC(=O)c1cc(Br)nn1-c1ncccc1Cl	inactive	
OCc1nnc2n1-c1ccc(Cl)cc1C(c1ccccc1Cl)=NC2	inactive	
CN[C@@H]1C[C@H]2O[C@@](C)([C@@H]1OC)n1c3ccccc3c3c4c(c5c6ccccc6n2c5c31)C(=O)NC4	316 nM (active)	
COC1CC(O[C@H]2CC[C@]3(C=O)C4CC[C@]5(C)[C@@H](C6=CC(=O)OC6)CC[C@]5(O)[C@@H]4CC[C@@H]3C2)OC(C)C1O[C@@H]1O[C@H](CO)[C@@H](O[C@@H]2O[C@H](CO)[C@@H](O)[C@H](O)[C@H]2O)[C@H](O)[C@H]1O (some centres undefined)	398 nM (active)	
CO[C@@H]1C[C@H](O[C@H]2CC[C@@]3(C)C(CCC4C3CC[C@]3(C)[C@@H](C5=CC(=O)OC5)[C@@H](OC(C)=O)CC43O)C2)O[C@H](C)[C@@H]1O[C@H]1O[C@H](CO[C@@H]2O[C@H](CO)[C@@H](O)[C@H](O)[C@H]2O)[C@@H](O)[C@H](O)[C@H]1O (some centres undefined)	2000 nM (active)	
CC(=O)O[C@@H]1[C@@H](O)[C@H]2O[C@@H]3C=C(C)[C@@H](O)C[C@]3(CO)[C@]1(C)[C@]21CO1	1260 nM (active)	
c1cncc(OC[C@@H]2CCN2)c1	inactive	
CC(C)(NC(=O)[C@@H](N)Cc1ccc(O)cc1)C(=O)N[C@@H](Cc1cc2ccccc2[nH]1)C(=O)N[C@@H](Cc1ccccc1)C(=O)O (H-Y[Aib][Ala(indol-2-yl)]F-OH)		-8.69% [at 11.6 µM]
CC[C@H]1C2CC3[C@@H]4N(C)c5ccccc5[C@]45C[C@@H]([C@H]2[C@H]5O)N3[C@@H]1O	inactive	
CC1=C[C@H]2O[C@@H]3C[C@H]4OC(=O)/C=C/C=C/C(=O)OCC/C(C)=C/C(=O)OC[C@@]2(CC1)[C@]4(C)[C@]31CO1	70.8 nM (active)	
C=C(CO)C(=O)O[C@H]1CC(=C)[C@@H]2C[C@H](O)C(=C)[C@@H]2[C@H]2OC(=O)C(=C)[C@@H]21	inactive	
CC1CCCC(=O)CCC/C=C/c2cc(O)cc(O)c2C(=O)O1 (centres undefined)	inactive	
CC[C@@]1(O)C(=O)OCc2c1cc1n(c2=O)Cc2cc3c(OC)cccc3nc2-1	447 nM (active)	
CC(=O)OC[C@]12C[C@H](O)C(C)=C[C@H]1O[C@@H]1[C@H](O)[C@@H](O)[C@@]2(C)[C@]12CO2	3980 nM (active)	
CC[C@H]1C[C@@H]2CC[C@@H](O2)[C@@H](C)C(=O)O[C@H](CC)C[C@H]2CC[C@H](O2)[C@H](C)C(=O)O[C@@H](C)C[C@@H]2CC[C@@H](O2)[C@@H](C)C(=O)O[C@H](CC)C[C@H]2CC[C@H](O2)[C@H](C)C(=O)O1	251 nM (active)	
C[C@H]1O[C@@H](n2cnc3c(N)ncnc32)C[C@@H]1O	inactive	
CO[C@H]1[C@@H](O)[C@@H](C)O[C@@H](O[C@@H]2C=C3C(OC(C)=O)CC4(O)C(CC[C@]5(C)[C@@H](C6=CC(=O)OC6)CC[C@]45O)[C@@]3(C)CC2)[C@@H]1O (some centres undefined)	282 nM (active)	
CN(C)c1cc2c(cc1Sc1nc3c(N)nccc3n1CCNCC(C)(C)C)OCO2	5620 nM (active)	

Each compound was assayed on Tov-21-G in the same assay as above. Conditions: Gynecologic cancer cell panel viability, ATPlite luminescence, 48 h; series mostly up to 57.5 µM.
Outline: as §1

SMILES	Potency	activity change, negative = cytotoxicity
CCC(C)/C=C(C)/C=C/C1=CC2=C(Cl)C(=O)C(C)(OC(C)=O)C(=O)C2=CO1 (centres undefined)	inactive	
COC1CC(O[C@H]2CC[C@]3(C)C4CC[C@]5(C)[C@@H](C6=CC(=O)OC6)[C@@H](OC(C)=O)C[C@]5(O)C4CC[C@@H]3C2)OC(C)C1O (some centres undefined)	708 nM (active)	
C[C@H]1O[C@@H](O[C@H]2CC[C@]3(C=O)C4CC[C@]5(C)[C@@H](C6=CC(=O)OC6)CC[C@]5(O)[C@@H]4CC[C@]3(O)C2)C[C@@H](O)[C@@H]1O (some centres undefined)	126 nM (active)	
CC1=CC2OC3[C@H](O)C[C@@](C)([C@]34CO4)[C@@]2(CO)[C@H](O)C1=O (some centres undefined)	14100 nM (active)	
C=C1[C@@H](C)[C@H]2[C@H](Cc3ccccc3)NC(=O)[C@]23OC(=O)/C=C/C(=O)CCC[C@@H](C)C/C=C/[C@H]3[C@@H]1O	15800 nM (active)	
COC1CC(O[C@H]2CC[C@@]3(C)C(CCC4C3CC[C@]3(C)[C@@H](C5=CC(=O)OC5)CC[C@]43O)C2)OC(C)C1O (some centres undefined)	89.1 nM (active)	
CC(C)(C)[C@]1(O)C[C@@H]2OC(=O)C[C@@]23C(=O)O[C@@H]2OC(=O)[C@@H](O)[C@]213	inactive	
CNC(=O)c1cc(C#N)cc(C)c1NC(=O)c1cc(Br)nn1-c1ncccc1Cl	inactive	
OCc1nnc2n1-c1ccc(Cl)cc1C(c1ccccc1Cl)=NC2	inactive	
COC1CC(O[C@H]2CC[C@]3(C=O)C4CC[C@]5(C)[C@@H](C6=CC(=O)OC6)CC[C@]5(O)[C@@H]4CC[C@@H]3C2)OC(C)C1O[C@@H]1O[C@H](CO)[C@@H](O[C@@H]2O[C@H](CO)[C@@H](O)[C@H](O)[C@H]2O)[C@H](O)[C@H]1O (some centres undefined)	224 nM (active)	
CC[C@@H]1C[C@H]2CC[C@H](O2)[C@H](C)C(=O)O[C@@H](C)C[C@@H]2CC[C@@H](O2)[C@@H](C)C(=O)O[C@H](CC)C[C@H]2CC[C@H](O2)[C@H](C)C(=O)O[C@@H](C)C[C@@H]2CC[C@@H](O2)[C@@H](C)C(=O)O1	794 nM (active)	
CO[C@@H]1C[C@H](O[C@H]2CC[C@@]3(C)C(CCC4C3CC[C@]3(C)[C@@H](C5=CC(=O)OC5)[C@@H](OC(C)=O)CC43O)C2)O[C@H](C)[C@@H]1O[C@H]1O[C@H](CO[C@@H]2O[C@H](CO)[C@@H](O)[C@H](O)[C@H]2O)[C@@H](O)[C@H](O)[C@H]1O (some centres undefined)	794 nM (active)	
CC(=O)O[C@@H]1[C@@H](O)[C@H]2O[C@@H]3C=C(C)[C@@H](O)C[C@]3(CO)[C@]1(C)[C@]21CO1	4470 nM (active)	
CO[C@H]1C[C@H](O[C@H]2CC[C@@]3(C)C(=CCC4C3CC[C@]3(C)[C@@H](C5=CC(=O)OC5)CC[C@]43O)C2)O[C@@H](C)[C@@H]1O[C@@H]1O[C@H](CO[C@@H]2O[C@H](CO)[C@@H](O)[C@H](O)[C@H]2O)[C@@H](O)[C@H](O)[C@H]1O (some centres undefined)		-1.43% [at 11.6 µM]
c1cncc(OC[C@@H]2CCN2)c1	inactive	
CC(=O)OC[C@]12C[C@H](OC(=O)CC(C)C)C(C)=C[C@H]1O[C@@H]1[C@H](O)C[C@@]2(C)[C@]12CO2	4470 nM (active)	
CNc1ccc2oc(C[C@H]3O[C@@]4(CC[C@H]3C)O[C@H](C(C)C(=O)c3ccc[nH]3)[C@H](C)C[C@H]4C)nc2c1C(=O)O (some centres undefined)	11200 nM (active)	
C[N@@+]1(CC2CC2)CC[C@]23c4c5ccc(O)c4O[C@H]2C(=O)CC[C@@]3(O)[C@H]1C5	inactive	
COc1ccc2c3c([nH]c2c1)C(C=C(C)C)N1C(=O)C2CCCN2C(=O)C1C3 (centres undefined)	inactive	
CC(=O)OC[C@]12C[C@H](OC(=O)CC(C)C)C(C)=C[C@H]1O[C@@H]1[C@H](O)[C@@H](O)[C@@]2(C)[C@]12CO2	355 nM (active)	
CC(C)(NC(=O)[C@@H](N)Cc1ccc(O)cc1)C(=O)N[C@@H](Cc1cc2ccccc2[nH]1)C(=O)N[C@@H](Cc1ccccc1)C(=O)O (H-Y[Aib][Ala(indol-2-yl)]F-OH)		16.4% [at 11.6 µM]
CC[C@H]1C2CC3[C@@H]4N(C)c5ccccc5[C@]45C[C@@H]([C@H]2[C@H]5O)N3[C@@H]1O	inactive	
CC(=O)OC[C@]12C[C@H](OC(=O)CC(C)C)C(C)=C[C@H]1O[C@@H]1[C@H](O)[C@@H](OC(C)=O)[C@@]2(C)[C@@]12CO2	224 nM (active)	
CC1=C[C@H]2O[C@@H]3C[C@H]4OC(=O)/C=C/C=C/C(=O)OCC/C(C)=C/C(=O)OC[C@@]2(CC1)[C@]4(C)[C@]31CO1	89.1 nM (active)	
C=C(CO)C(=O)O[C@H]1CC(=C)[C@@H]2C[C@H](O)C(=C)[C@@H]2[C@H]2OC(=O)C(=C)[C@@H]21	inactive	
CC1CCCC(=O)CCC/C=C/c2cc(O)cc(O)c2C(=O)O1 (centres undefined)	inactive	
O=C(OC[C@H]1O[C@@H](Oc2ccc(O)cc2CO)[C@H](O)[C@@H](O)[C@@H]1O)c1ccccc1	inactive	
CC[C@@]1(O)C(=O)OCc2c1cc1n(c2=O)Cc2cc3c(OC)cccc3nc2-1	5620 nM (active)	
CC(=O)OC[C@]12C[C@H](O)C(C)=C[C@H]1O[C@@H]1[C@H](O)[C@@H](O)[C@@]2(C)[C@]12CO2	8910 nM (active)	
